We go through 18 compounds from PubChem BioAssay.

Assay [1] in a line: growth inhibition of DIPG glioma cells, dose response, cell-based, SU-DIPG-XVII, MIPE5.0, CellTiter-Glo, qHTS (AID 1347060).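 As to AC50: cells exposed to compound for 48 hours before viability readout.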 Conditions: SU-DIPG-XVII viability, CellTiter-Glo ATP luminescence.
Assay [2] can be described thus: viability loss in pontine glioma line – cell-based, SU-DIPG-XXV, MIPE5.0, CellTiter-Glo, qHTS, dose response (AID 1347065).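 Also: cells exposed to compound for 48 hours before ATP readout.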 Particulars: CellTiter-Glo ATP luminescence.
A short description of assay [3]: JHH-DIPG-1 glioma cell viability, MIPE5.0 library, CellTiter-Glo luminescence, qHTS (AID 1347067).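 Also: cells exposed to compound for 48 hours before readout.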 Particulars: JHH-DIPG-1 glioma viability, CellTiter-Glo ATP luminescence.
Assay [4] in a line: SU-DIPG-XXV glioma cell viability, MIPE5.0 library, qHTS (AID 1347068; cut-off not given, nearly all actives have IC50 up to about 30 µM;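 as to IC50: cells exposed to compound for 48 hours before viability readout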).
A short description of assay [5]: sensitizers of A549 cells to miR-34 induction, primary screen, imaging, A549 dox-inducible miR-34, nuclei and caspase counts (AID 1347080;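 active = compounds whose cell count with miR-34 switched on is under 0.7 times the count with it off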). Conditions: A549 miR-34 inducible, Hoechst nuclei count, 48 h.
The nature of assay [6]: phospholipid biosynthesis inhibitors in animal cells, primary screen, cell-based, LOPAC library, screen 4 (AID 1347384; call rule not given here). Particulars: phospholipid biosynthesis inhibition screen, at 10 µM.
Assay [7] in a line: viability rescue of complex I mutant cybrids, primary screen, cell-based, galactose medium, ATP luminescence (AID 1645843;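 active = z-score of at least 1.8 in each of two replicates, scored against plate mean and spread of sample wells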;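 also: positive z means more ATP and so rescue of galactose-driven cybrid death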). Particulars: complex I mutant cybrid cells, 72 h, stronger effect = higher value.

SMILES strings stand for the structures. Inconclusive results are not listed. Activity calls are given as the source filed them. Unless noted, the limit is not given here; nearly all actives have AC50 up to about 26 µM.

With `CNCCCOc1cc(F)c(-c2c(Cl)nc3ncnn3c2N[C@@H](C)C(F)(F)F)c(F)c1`, the AC50 is 0.0833 µM (active) in assay [1], 0.118 µM (active) in assay [2] and 0.105 µM (active) in assay [3]. Further, the IC50 in assay [4] was 0.235 µM (active).

As to `N[C@@H](CCC(=O)O)C(=O)N[C@@H](Cc1c[nH]c2ccccc12)C(=O)O`, the compound was called inactive in assay [1], in assay [2], in assay [3] and in assay [4].

For `CCc1ccc2nc(Nc3cc(Cc4ccccc4)nc(NC4CCC(O)CC4)n3)sc2c1` (stereo not drawn), the AC50 in assay [1] is 26.3 µM (active); in assay [2], 18.6 µM (active); in assay [3], 20.9 µM (active). In assay [4], the call was inactive.

`Cc1ccc(-c2nn(C(C)(C)CNC(=O)c3ccncc3)c3ncnc(N)c23)cc1`: the AC50 in assay [1] was 10.5 µM (active); in assay [2], 13.2 µM (active); in assay [3] it was 13.2 µM (active). The IC50 in assay [4] was 14.8 µM (active).

`C[C@]1(C(=O)N(CCCC(=O)O)Cc2cccc(Cl)c2)CCN1C(=O)c1csc2ccccc12`: the outcome in assay [1], in assay [2], in assay [3] and in assay [4] was inactive.

Take `Cn1cc(C2=C(c3cn(C)c4cc([N+](=O)[O-])ccc34)C(=O)NC2=O)c2ccccc21`: the AC50 in assay [1] is 0.332 µM (active); in assay [2], 0.263 µM (active); in assay [3], 0.468 µM (active). For the same compound, the IC50 in assay [4] is 4.68 µM (active).

For `COC1CCC(N2C(=O)CNc3ncc(-c4ccc(C(C)(C)O)nc4)nc32)CC1` (stereo not drawn), the AC50 in assay [1] was 9.34 µM (active); in assay [2] it was 11.8 µM (active); in assay [3], 16.6 µM (active). Besides, the IC50 in assay [4] is 14.8 µM (active).

For `COCCNc1cc(NC(=O)N2CCCc3cc(CN4CCN(C)CC4=O)c(C=O)nc32)ncc1C#N`, the compound was called inactive in assay [1], in assay [2], in assay [3] and in assay [4].

`O=C(Nc1ccc2c(c1)CCN(Cc1ncn[nH]1)C2)c1ccccc1-c1ccc(C(F)(F)F)cc1`: the outcome in assay [1], in assay [2], in assay [3], in assay [4] and in assay [6] was inactive. The fold change in assay [5] (stronger effect = lower value, cell number ratio, induced over uninduced) is 1.03 (inactive); in assay [5] (measured here: relative caspase fold change +Dox/-Dox), 1.06. Further, the cell count came to 8100 in assay [5] (measured here: total cells with miR-34 induction, stronger effect = lower value) and 7840 in assay [5] (measured here: total cells without miR-34 induction). Also, the z-score in assay [7] is 0.755 (inactive).

As for `CN[C@@H](C)C(=O)N[C@H](C(=O)N1CCC[C@H]1c1nc(C(=O)c2ccc(F)cc2)cs1)C1CCCCC1`, the call in assay [1], in assay [2], in assay [3] and in assay [4] was inactive.

For the compound `CC(C)(CO)n1cc(C(=O)c2cncc(NC(=O)Cc3ccc(Cl)cn3)c2)c2cnc(N)nc21`, the outcome in assay [1], in assay [2], in assay [3] and in assay [4] was inactive.

For `COc1cccc(-c2c(C)n(Cc3c(F)cccc3C(F)(F)F)c(=O)n(C[C@H](NCCCC(=O)O)c3ccccc3)c2=O)c1F`, the outcome in assay [1], in assay [2], in assay [3] and in assay [4] was inactive.

Take `CC(=O)N1CCN(c2ccc(NC(=O)Cc3cnc(-c4ccnc(F)c4)c(C)c3)nc2)CC1`: the compound was classed as inactive in assay [1], in assay [2], in assay [3] and in assay [4].

With `CN1CCN(C2CCC(n3cc(-c4ccc(Oc5ccccc5)cc4)c4c(N)ncnc43)CC2)CC1` (stereo not drawn), the figures for the AC50 in assay [1], in assay [2] and in assay [3] were 1.48 µM (active), 1.86 µM (active) and 7.42 µM (active), respectively. The half-maximal inhibitory concentration (IC50) in assay [4] is 8.33 µM (active).

As for `FC(F)(F)c1ccc(CNc2ccc(Cc3c[nH]c4ncccc34)cn2)cc1`, the AC50 in assay [1] is 16.6 µM (active); in assay [2], 20.9 µM (active); in assay [3], 18.6 µM (active). The compound was classed as inactive in assay [4].

Consider `CC(C)[C@](O)(c1ccc2cc(OC(F)F)c(OC(F)F)cc2c1)c1cn[nH]n1`, for which the call in assay [1], in assay [2], in assay [3] and in assay [4] was inactive.

For the compound `CCCCCCCCCCCCCCCCOCCCOP(=O)(O)COC(CO)Cn1ccc(N)nc1=O` (stereo not drawn), the result in assay [1], in assay [2], in assay [3] and in assay [4] was inactive.

With `CCCNC(=O)c1cn2ncnc(Nc3cc(C(=O)NC4CC4)ccc3C)c2c1C`, the result in assay [1], in assay [2], in assay [3] and in assay [4] was inactive.

What is called AC50 is the concentration at which the activity in the assay is half-maximal. Broadly, the IC50 is the concentration that inhibits the measured activity by half.
